Measured values published in PubChem BioAssay (Tox21).
Several values for one entry are separate records, joined by “and”; a condition that tells them apart may be missing. Identical values can stand only once. Records with an inconclusive call do not appear. Activity calls are given as the source filed them. Unless noted, the call rests on the fitted dose curve; in most records, active means well fitted curve in the direction sought with a large enough effect in the repeat runs; inconclusive means weak or mixed curves; inactive means no such curve, though single readings can be large; an effect the other way counts as inactive or inconclusive.

Tests used:
[1] = qHTS assay for small molecule agonists of the p53 signaling pathway (AID 651631; calls by dose curve; further: nearly all actives have a fitted effect of over 15% in size; further: potency means the concentration at half of the fitted maximal effect)
Outline: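 We treat p53RE-bla HCT-116 cells with compounds for 16 h at 37 °C, add LiveBLAzer B/G FRET substrate for 2 h at room temperature, and measure fluorescence intensity.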

[2] = qHTS assay for small molecules that induce genotoxicity in human embryonic kidney cells expressing luciferase-tagged ATAD5 (AID 651632); further: nearly all actives have a fitted effect of over 15% in size
Outline: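 Test compounds were delivered by pin tool onto HEK293T reporter cells (2,000/well) expressing ATAD5 fused to luciferase. After 16 hr at 37C, 5% CO2, Amplite was added for 30 min at room temperature and luminescence was measured.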

[3] = qHTS assay for small molecule agonists of the p53 signaling pathway - cell viability (AID 651633; calls by dose curve; further: nearly all actives have a fitted effect of over 30% in size; further: potency means the concentration at half of the fitted maximal effect;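 on activity change, negative = cytotoxicity: p53RE-bla HCT reporter cells with a stable beta-lactamase p53 reporter; series mostly up to about 83 µM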)
Outline: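 p53RE-bla cells were treated with compound for 16 hours at 37 C. Cytotoxicity was then measured as CellTiter-Glo luminescence after 30 min at room temperature.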

[4] = qHTS assay for small molecules that induce genotoxicity in human embryonic kidney cells expressing luciferase-tagged ATAD5 - cell viability (AID 651634; calls by dose curve; further: nearly all actives have a fitted effect of over 25% in size; further: potency means the concentration at half of the fitted maximal effect)
Outline: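 Quantitative high-throughput format. HEK293T cells expressing ATAD5 fused to luciferase were plated at 2,000 cells/well and treated 15.5 hr with compound versus DMSO. Viability was determined by fluorescent live-cell protease substrate, 30 min at 37C.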

[5] = qHTS assay for small molecule disruptors of the mitochondrial membrane potential - cell viability (AID 720634; calls by dose curve; further: nearly all actives have a fitted effect of over 20% in size; further: potency means the concentration at half of the fitted maximal effect;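 on activity change, negative = cytotoxicity: human HepG2 liver cancer cells; series mostly up to about 83 µM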)
Outline: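 Same-well counter-screen: following the MMP dye addition, CellTiter-Glo was added to 1 hr compound-treated HepG2 cells and luminescence read after 30 min at room temperature.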

[6] = qHTS assay to test for compound auto fluorescence at 535 nm (green) in HepG2 cells (AID 720675)
[7] = qHTS assay to test for compound auto fluorescence at 460 nm (blue) in HEK293 cells (AID 720678); further: potency means the concentration at half of the fitted maximal effect
Outline: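 After cell attachment (4-5 hr, 37C), compounds were pinned onto HEK293 monolayers in 10% dialyzed FBS medium. The blue channel (405/460 nm) was read following overnight culture. Equivalency was calculated against triamterene.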

[8] = qHTS assay to test for compound auto fluorescence at 590 nm (red) in HEK293 cells (AID 720679)
Outline: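 Plates of HEK293 cells (10% dialyzed FBS) are treated with 23 nL compound or DMSO vehicle after a 4-5 hr attachment period, incubated overnight at 37C, and read for red fluorescence at 540/590nm.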

[9] = qHTS assay to test for compound auto fluorescence at 590 nm (red) in HepG2 cells (AID 720674)
Outline: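 HepG2 cells, 2,000 per well in MEM with 10% FBS, attached overnight at 37 C, then got 23 nL compound or DMSO. After 1 hr at 37 C, 5% CO2, red fluorescence was read at 540/590 nm against Rose Bengal sodium as reference.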

[10] = qHTS assay for small molecule disruptors of the mitochondrial membrane potential (AID 720635); further: potency means the concentration at half of the fitted maximal effect
Outline: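 HepG2 cells exposed to compound 1 hr at 37C, then Mito-MPS dye 30 min. Ratio read of aggregate (540/590 nm) versus monomer (490/535 nm) fluorescence.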
On the % scale 0 is the no-effect control and ±100 the full control effect; tags describe the fitted curve by direction and shape or compound fluorescence and quenching.

CCCCON=O
inactive: Potency [1] | Potency [2] | Potency [3] | Potency [4] | Potency [5] | Potency [6] | Potency [7] | outcome [8]

C=CC(=C)C
inactive: Potency [1] | Potency [2] | Potency [3] | Potency [4] | Potency [5] | outcome [9] | Potency [6] | Potency [7] | outcome [8]

CCCCC/C=C\C/C=C\C/C=C\C/C=C\CCCC(=O)NCC(=O)O
inactive: activation [1] -5.49% [at 8.3 µM] | activation [2] -2.3% [at 8.08 µM] | activity change, negative = cytotoxicity [3] -17.5% [at 8.08 µM] | activity, negative = cytotoxicity [4] 5.25% [at 8.08 µM] | activity change, negative = cytotoxicity [5] -7.39% [at 8.08 µM] | fluorescence, relative to Rose Bengal [9] -0.484% [at 3.72 µM] | fluorescence, % of fluorescein control [6] 0.165% [at 3.72 µM] | fluorescence, % of triamterene [7] -0.0359% [at 3.72 µM] | fluorescence, % of fluorescent control [8] 0.123% [at 3.72 µM]

CCCCC(CC)COC(=O)OOC(C)(C)C (configuration not stated)
inactive: Potency [1] | Potency [2] | Potency [3] | Potency [4] | Potency [5] | outcome [9] | Potency [6] | Potency [7] | outcome [8]

Cc1cccc(Cc2cnc[nH]2)c1C
inactive: Potency [1] | Potency [2] | Potency [3] | Potency [4] | Potency [5] | Potency [10] | outcome [9] | Potency [6] | Potency [7] | outcome [8]

CC(C)NCC(O)c1ccccc1Cl (configuration not stated)
inactive: Potency [1] | Potency [2] | Potency [3] | Potency [4] | Potency [5] | Potency [10] | outcome [9] | Potency [6] | Potency [7] | outcome [8]

COC(=O)N(OC)c1ccccc1COc1ccn(-c2ccc(Cl)cc2)n1
inactive: Potency [2] | Potency [3] | Potency [4] | outcome [9] | Potency [6] | Potency [7] | outcome [8]
active: Potency [1] 1.72 µM | Potency [5] 1.93 µM | Potency [10] 4.86 µM

CC(C)(C)c1ccc(OP(=O)(Oc2ccccc2)Oc2ccccc2)cc1
inactive: Potency [1] | Potency [2] | Potency [3] | Potency [4] | outcome [9] | Potency [6] | Potency [7] | outcome [8]
active: Potency [10] 9.75 µM

CCC1COC(Cn2cncn2)(c2ccc(Cl)cc2Cl)O1 (configuration not stated)
inactive: Potency [1] | Potency [2] | Potency [3] | Potency [4] | Potency [5] | outcome [9] | Potency [6] | Potency [7] | outcome [8]

CCCCCON=O
inactive: Potency [1] | Potency [2] | Potency [3] | Potency [4] | Potency [5] | Potency [10] | outcome [9] | Potency [6] | Potency [7] | outcome [8]

CCOP(=S)(OCC)Oc1cc(C)nc(N(CC)CC)n1
inactive: Potency [1] | Potency [2] | Potency [3] | Potency [4] | outcome [9] | Potency [6] | Potency [7] | outcome [8]
active: Potency [10] 48.6 µM

CC(Cc1ccc2c(c1)OCO2)NO (configuration not stated)
inactive: Potency [1] | Potency [2] | Potency [3] | Potency [4] | Potency [5] | Potency [6] | Potency [7] | outcome [8]

COc1nc(C)nc(NC(=O)NS(=O)(=O)c2ccccc2Cl)n1
inactive: Potency [1] | Potency [2] | Potency [3] | Potency [4] | Potency [5] | Potency [10] | outcome [9] | Potency [6] | Potency [7] | outcome [8]

O=C1C(Cl)=C(Cl)C(=O)C(Cl)=C1Cl
inactive: Potency [2] | Potency [4] | outcome [9] | Potency [6] | Potency [7] | outcome [8]
active: Potency [1] 30.5 µM and 6.11 µM | Potency [3] 19.3 µM and 21.7 µM | Potency [5] 30.5 µM and 27.3 µM | Potency [10] 8.6 µM and 8.63 µM

CC(=O)C(Cl)C(=O)N(C)C (configuration not stated)
inactive: Potency [1] | Potency [2] | Potency [3] | Potency [4] | Potency [5] | outcome [9] | Potency [6] | Potency [7] | outcome [8]

COC(=O)c1ccccc1S(=O)(=O)NC(=O)Nc1nc(C)nc(OC)n1
inactive: Potency [1] | Potency [2] | Potency [3] | Potency [5] | outcome [9] | Potency [6] | Potency [7] | outcome [8]

O=P(Cl)(Cl)Cl
inactive: Potency [1] | Potency [2] | Potency [3] | Potency [5] | Potency [10] | outcome [9] | Potency [6] | Potency [7] | outcome [8]

[Cl][Hg][c]1ccccc1
active: Potency [1] 6.11 µM | Potency [3] 1.93 µM | Potency [4] 19.3 µM | Potency [10] 6.11 µM
inactive: Potency [2] | Potency [6] | Potency [7] | outcome [8]

N#Cc1c[nH]cc1-c1cccc2c1OC(F)(F)O2
active: Potency [1] 8.63 µM | Potency [5] 5.45 µM | Potency [10] 2.17 µM
inactive: Potency [2] | Potency [4] | outcome [9] | Potency [6] | Potency [7] | outcome [8]

CN1CCc2cc3c(cc2C1O)OCO3 (configuration not stated)
inactive: Potency [2] | Potency [3] | Potency [5] | Potency [6] | outcome [8]
active: Potency [1] 61.5 µM | Potency [7] 35.5 µM [fluorescent]

CC1=C2C[C@H]3[C@@H](CC=C4C[C@@H](O)CC[C@@]43C)[C@@H]2CC[C@]12O[C@@H]1C[C@H](C)CN[C@H]1[C@H]2C
inactive: Potency [1] | Potency [2] | Potency [4] | outcome [9] | Potency [6] | Potency [7] | outcome [8]

CC(C)=CCN1CC[C@@]2(C)c3cc(O)ccc3C[C@@H]1[C@@H]2C
inactive: Potency [1] | Potency [2] | Potency [4] | Potency [5] | Potency [10] | outcome [9] | Potency [6] | Potency [7] | outcome [8]

C#CCO
inactive: Potency [1] | Potency [2] | Potency [3] | Potency [4] | outcome [9] | Potency [6] | Potency [7] | outcome [8]

C=CCBr
inactive: Potency [1] | Potency [2] | Potency [4] | Potency [5] | outcome [9] | Potency [6] | Potency [7] | outcome [8]
